The campaign covered roughly 350,000 compounds. About 1,600 (0.46%) were called active. The list comes from a sample in which actives are over-represented; it also holds similar structures and randomly drawn compounds. A number with no mark means an inactive call.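 The calls were made as follows: active = activation of at least 50%, plus an integration ratio under a set limit after plate pattern correction; inactive = the rest.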

This passage reports activation results from PubChem BioAssay AID588473 (Sanford-Burnham Center for Chemical Genomics, 2011).

The subject of this assay is CRF-binding protein / CRF receptor 2 complex (human). The experiment in a line: agonists of CRF-BP/CRF-R2 complex, primary screen, cell-based, HEK293, calcium dye fluorescence, uHTS (AID 588473).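 Also: plate controls were neutral control wells without compound for no effect and CRF at EC100 for full effect.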 The following applies: calcium dye fluorescence (FLIPR), at 13.2 µM, stronger effect = higher value, percent of saturating CRF peptide response.
Regarding `Cc1cccn2c(=O)c(/C=C3\SC(=S)N(CC(C)C)C3=O)c(NCCCOC(C)C)nc12`, the activation is 83% (active).

In the case of `CN1C(=O)c2cccc3c(N)ccc(c23)C1=O`, the activation is 222% (active).

As for `COc1cc(/C=C2\CCCc3c2nc2ccccc2c3C(=O)O)cc(Cl)c1O`, the activation is 0.27%.

Regarding `Clc1ccc2c(c1)C1=C(C(c3ccncc3)O2)C(c2ccc(Br)cc2)n2ncnc2N1` (stereo unspecified), the activation was 0.45%.

For the molecule `N#Cc1cccc(CSc2ncnc(N)n2)c1`, the activation was -1.54%.

Turning to `CN(NS(=O)(=O)c1cccs1)c1ncc(C(F)(F)F)cc1Cl`, the activation is -0.09%.

Take `CCCCN1CCNC1=S`: the activation was -0.03%.

As to `Cc1cccn2c(=O)c3cc(C#N)c(=O)n(CCCN4CCOCC4)c3nc12`, the activation is 2.16%.

`Cc1ccc(C(=O)COC(=O)CCCC(=O)NC2CCCCC2)cc1[N+](=O)[O-]`: the activation was 1.32%.

On to `Cc1onc(-c2ccccc2)c1C(=O)NNC(=S)NC(=O)c1ccc(F)cc1`, for which the activation is 181% (active).

As to `C=C(C)Cn1c(C)cc(C)c(S(=O)(=O)c2ccccc2C)c1=O`, the activation is -0.15%.

In the case of `CC(=O)Nc1ccc(OC(=O)COc2ccc(Br)cc2)cc1`, the activation was 0.61%.

On to `CCCCCCCCNS(=O)(=O)CCNC1CCCCC1`, for which the activation is -0.59%.

For the molecule `CN(C)c1ccc(C=C2C(=O)OC3(CCCC3)OC2=O)cc1`, the activation was 23.8%.

As to `CCOC(=O)c1nnn2c3ccccc3c(=O)n(C)c12`, the activation was 0.18%.

On to `O=S1(=O)C=C(SCCN2CCCC2)c2ccccc21`, for which the activation is 0.69%.

Turning to `Cc1ccc(S(=O)(=O)Nc2nc(CN3CCOCC3)nc3sc(C)c(C)c23)cc1`, the activation is 3.71%.

In the case of `CCC(C(=O)Nc1ccc(C(C)C)cc1)c1ccccc1` (stereo unspecified), the activation is 84.3% (active).

As for `CCOc1ccc(C2=CC(c3ccccc3)n3ncnc3N2)cc1` (stereo unspecified), the activation was 53.1% (active).

As to `O=C(NCCN1CCOCC1)C1CCN(S(=O)(=O)c2ccccc2)CC1`, the activation is -0.1%.

Regarding `CCCN(CCC)c1ccc(C(O)c2nnc(-c3ccccc3)o2)cc1` (stereo unspecified), the activation was -0.49%.

On to `O=C(c1cccs1)N1CCCC(c2nc(-c3ccc(F)cc3)no2)C1` (stereo unspecified), for which the activation was -3.55%.

Consider `COc1ccc(S(=O)(=O)/N=C2\C=C(NS(=O)(=O)c3ccccc3)C(=O)c3ccccc32)cc1`, for which the activation is -1.4%.

For `Cn1c(SCC(=O)N2CCCc3ccccc32)nc2ccccc2c1=O`, the activation is 3.16%.

`O=C(CCCN=C1NS(=O)(=O)c2ccccc21)OCC(=O)c1ccc(F)c(F)c1`: the activation was 62% (active).

Take `CCc1nnc(NC(=O)CSc2nc(SC)ns2)s1`: the activation was 113% (active).

Consider `CC(C)(C)Nc1c(-c2cccs2)nc2ccccn12`, for which the activation is -0.46%.

Regarding `CC(C)CC(O)C1CCN(C(=O)CCc2nnc(-c3ccc4c(c3)OCO4)o2)CC1` (stereo unspecified), the activation is -0.38%.

As for `O=C(NNC(=S)NC(=O)c1cn(-c2ccccc2)nc1-c1ccccc1)c1ccncc1`, the activation was 27.4%.

Regarding `CCCCCCCC[n+]1cccc(C(=O)N2c3c(nc(N)[nH]c3=O)NC(C)C2C)c1` (stereo unspecified), the activation was -1.35%.

As for `COc1cc(CNCc2ccc3c(c2)OCO3)c([N+](=O)[O-])cc1OC`, the activation was -1.29%.

Regarding `CCn1cc(CN2CCN(CC(C)(C)C)C(CCO)C2)c2ccccc21` (stereo unspecified), the activation is 4.34%.

Turning to `COc1ccc(CNC(=O)CN2CCC(n3nnc4cc(F)ccc43)CC2)cc1`, the activation was 0.03%.

For the molecule `Cc1ccc(-n2[nH]c(C)c(/C=N/N3C(=O)c4cccc5cccc(c45)C3=O)c2=O)cc1`, the activation is 113% (active).

Turning to `CCCCCCCCCCCCN1C(=O)CSC1c1cccnc1` (stereo unspecified), the activation is 1.06%.

For the molecule `CC1CCCCC1NCC(=O)Nc1ccccc1C(=O)Nc1ccccc1` (stereo unspecified), the activation was -2.89%.

Turning to `Cc1cccc(CC2(O)C(=O)Nc3ccccc32)n1` (stereo unspecified), the activation was -0.62%.

Regarding `Cc1ccc(CN(C)C[C@@H]2OCc3cnnn3CCCC(=O)N([C@@H](C)CO)C[C@H]2C)cc1`, the activation was 0.05%.

For the molecule `O=C(NNC(=S)Nc1ccc(Br)cc1Cl)c1ccco1`, the activation was -1.64%.

On to `CCc1ccc(CN(C)C(=O)CCc2nnc(-c3ccc(-c4ccccc4)cc3)o2)nc1`, for which the activation was -0.63%.

As for `Cc1ccc(Nc2c(O)nc[nH]c2=O)cc1C`, the activation was -0.7%.
